PubChem BioAssay AID652048 (National Center for Advancing Translational Sciences (NCATS), 2013)
About 2,400 (0.59%) of roughly 410,000 compounds were called active. The list comes from a sample in which actives are over-represented; it also holds similar structures and randomly drawn compounds. Unmarked numbers belong to inactive results. Cut-off read from the data, not from the text of the source: active = max activation above about 30%; inactive = the rest.

The compounds below were run against D(3) dopamine receptor (Homo sapiens) (UniProt P35462) (assay: qHTS of D3 Dopamine Receptor Agonist: qHTS). Details: D3R DiscoveRx beta-arrestin cells, luminescence, 90 min; stronger effect = higher value.
Chain of D(3) dopamine receptor (Homo sapiens) (P35462 whole entry, looked up): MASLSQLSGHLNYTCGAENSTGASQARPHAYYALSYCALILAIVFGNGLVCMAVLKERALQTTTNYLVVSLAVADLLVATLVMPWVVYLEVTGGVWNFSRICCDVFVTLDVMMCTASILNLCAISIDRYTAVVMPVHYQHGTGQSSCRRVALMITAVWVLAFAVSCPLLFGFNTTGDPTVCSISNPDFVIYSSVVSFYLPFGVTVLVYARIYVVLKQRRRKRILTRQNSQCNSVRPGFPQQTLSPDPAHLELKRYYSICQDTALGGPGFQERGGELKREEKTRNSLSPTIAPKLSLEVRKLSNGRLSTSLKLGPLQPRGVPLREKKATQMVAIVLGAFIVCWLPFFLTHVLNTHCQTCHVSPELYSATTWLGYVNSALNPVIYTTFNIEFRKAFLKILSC
Procedure, shortened: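 Cells at 1500/well, incubated overnight, then treated with pinned compounds (dopamine as control) for 90 min at 37 degrees C. DiscoveRx reagent added for 30 - 60 minutes at room temperature; luminescence read.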
Note: 0% is about no effect.

Structure (SMILES)	max activation
COc1cc(-c2nnc(NC(=O)CS(=O)(=O)c3ccc(Cl)cc3)o2)cc(OC)c1OC	-1.85%
Cc1ccc(S(=O)(=O)c2nnn3c2nc(N2CCN(c4ccccc4F)CC2)c2cc(Cl)ccc23)cc1C	4.43%
CCc1ccc(NC(=O)CN2CCC(C(=O)c3ccc(OC)cc3)CC2)cc1	-15.3%
O=P(O)(O)OC[C@H](O)CO	-12.8%
Cc1ccc2c(=O)c(C(=O)c3ccc(F)cc3)cn(CC(=O)NC3CCCCC3)c2n1	-2.6%
Cc1ccc(S(=O)(=O)N2CCCc3cc(NS(=O)(=O)c4cc(C)ccc4C)ccc32)cc1	7.92%
COc1ccc(N2CC(C(=O)NCCN3C(=O)S/C(=C\c4cccnc4)C3=O)CC2=O)c(OC)c1 (stereo not drawn)	2.93%
COc1ccc(/C=C/C(=O)c2cc(Br)ccc(=O)c2O)cc1	-1.59%
CCOc1ccc(NC(=O)C/C(C)=N/NC(=O)Cc2cccs2)cc1	5.68%
CCOc1ccccc1NC(=O)Cc1cccs1	49.3% (active)
COc1cc(Cl)c(NC(=O)C(NS(=O)(=O)c2cccs2)C(C)C)c(OC)c1 (stereo not drawn)	6.54%
CC(C)(C)C1C/C(=C/c2ccco2)C(=O)/C(=C/c2ccco2)C1 (stereo not drawn)	-7.15%
COc1ccc(N(Cc2ccc(N(C)C)cc2)C(=O)c2ccc(S(C)(=O)=O)cc2)cc1	-1.61%
Cc1ccc(C)c(N2C(=O)N(Cc3c(F)cccc3Cl)c3ccccc3S2(=O)=O)c1	64.6% (active)
O=C(Nc1cc(Br)ccc1F)c1nc[nH]c1C(=O)NCc1ccccc1	-7.03%
CC(=O)Nc1ccc(NC(=O)C2CCCN(S(=O)(=O)c3ccc4c(c3)CCCC(=O)N4)C2)cc1 (stereo not drawn)	6.84%
O=C(Nc1cccc(C(F)(F)F)c1)c1cc(Br)cc(Br)c1O	0.389%
COc1cc(CNCCSc2nnnn2C)ccc1OCc1c(F)cccc1Cl	-12.1%
COC(=O)c1ccc(NC(=O)c2ccccc2NS(=O)(=O)c2ccccc2)cc1	34.2% (active)
COc1ccc(OC)c(CCNC(=O)c2nn(C)c3c2CS(=O)(=O)c2ccccc2-3)c1	2.65%
Cc1ccc(N(CC(=O)NCc2ccc(Cl)cc2)S(=O)(=O)N(C)C)cc1	1.16%
CCSc1nnc2c(n1)OC(c1ccc(OCC(=O)O)cc1)Nc1ccccc1-2 (stereo not drawn)	6.71%

Structure (SMILES)	max activation
Cc1oc2c(F)c(F)c(F)c(F)c2c1S(=O)(=O)Nc1cccc(C(F)(F)F)c1	39.8% (active)
Cc1ccc(Nc2ccc3cc(S(=O)(=O)N4CCCCC4)ccc3n2)cc1F	3.49%
CCOC(=O)c1cc(-c2sc(NC(=O)c3ccccc3)nc2C)n(Cc2ccccc2)n1	8.04%
COc1ccc2ncc3c(-c4ccc(C)c(C)c4)nn(CC(=O)NC4CCCC4)c3c2c1	-3.77%
CCc1ccc(OCC(O)CN2CCN(CCO)CC2)cc1 (stereo not drawn)	-6.12%
COC(=O)c1cc(NC(=O)CCc2c(C)nc3c4c(C)cc(C)nc4nn3c2C)cc(C(=O)OC)c1	-21.8%
Cc1nn(-c2ccc(N3CCCCC3)nn2)c(C)c1CCC(=O)NCc1ccccc1F	13.4%
CCCS(=O)(=O)c1ncc(Cl)c(C(=O)Nc2scc(-c3ccccc3)c2C(=O)OCC)n1	-8.93%
Cc1noc(C)c1C(=O)Nc1ccccn1	31.1% (active)
O=C(CN1CCN(c2ccccn2)CC1)Nc1ccc(Br)cc1	45.2% (active)
CS(=O)(=O)N(Cc1ccc(Cl)cc1)c1ccc(C(=O)NCCSCc2ccco2)cc1	0.47%
CCC(=O)N1CCc2cc(Br)cc(S(=O)(=O)NCc3ccc(Cl)cc3)c21	-15.3%
COc1cc(-n2c(C)nc3cc(C(=O)NCc4ccco4)ccc32)cc(OC)c1OC	-12.8%
O=C(CSc1nc2c(c(=O)[nH]1)CN(Cc1ccc(F)cc1)CC2)Nc1ccccc1Cl	6.55%
CC(O)COc1ccccc1 (stereo not drawn)	8.58%
Cc1ccc(OCCSc2nc(-c3cccs3)nc3cc(=O)[nH]n23)cc1Cl	6.63%
CCN(CCCNC(=O)c1c(C)oc2ncn(CC(C)C)c(=O)c12)Cc1ccccc1	-16.4%
CCS(=O)(=O)N1CCC(N2CCN(c3ccccc3)CC2)CC1	64.6% (active)
COc1ccccc1N1CCN(c2ncnc3sc(C)c(-c4ccccc4)c23)CC1	50.8% (active)
COc1ccc(NC(=O)CCN2CCN(CCO)CC2)cc1	4.05%
CCCCC(CC)CNC(=O)C1CCN(S(=O)(=O)c2cccc3nsnc23)CC1 (stereo not drawn)	-12.4%
